The values below come from PubChem BioAssay AID602340 (Broad Institute, 2012).

Structures are written as SMILES. In all, about 330,000 compounds went through this assay and about 2,600 (0.79%) were called active. What follows is part of a selection rich in actives, with near analogues and random picks from the rest. A number with no mark means an inactive call.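 The calls were made as follows: active = mean ATP rescue above about 67%, or every replicate alone reaching that limit (limit read from the data, passing the limit was not always enough); inconclusive = no clear call, values can overlap the other calls; inactive = mean under the limit and some replicate under it.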

The nature of this assay: suppressors of statin myotoxicity in C2C12 myotubes, primary screen, cell-based, single point, plate reader (AID 602340).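 Also: myotubes were challenged with 10 µM simvastatin during compound exposure.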 The note with it: C2C12 myotubes + simvastatin, ATP luminescence, 48 h; at 7.49 µM; hits give high values; scaled: DMSO 0, geranylgeraniol control 100.
Turning to `O=C(OCCOc1ccccc1F)c1cc(S(=O)(=O)N2CCOCC2)ccc1F`, the rescue of ATP level is 12.7%.

Turning to `CCOC(=O)c1c(NC(=O)CSc2nnc(C)c(=O)[nH]2)sc2c1CCC2`, the rescue of ATP level is 131% (active).

As for `O=C(N[C@H]1CC[C@H](CCNS(=O)(=O)c2ccc(F)cc2)O[C@H]1CO)C1CCCC1`, the rescue of ATP level was 6.44%.

For the compound `COCC(=O)N1C[C@H]2[C@@H](c3ccccc31)[C@@H](CO)N2C(=O)NC(C)C`, the rescue of ATP level is 17%.

In the case of `COCC(=O)Nc1ccc2c(c1)OC[C@H](C)NC[C@@H](C)[C@H](OC)CN(C)C2=O`, the rescue of ATP level is 7.72%.

As for `O=C(CN1CCN(c2nc(-c3ccccc3)cs2)CC1)NCc1ccc2c(c1)OCO2`, the rescue of ATP level is 124% (active).

As for `Cn1c(=O)[nH]c(=O)c2c1nc(N1CCN(C(c3ccccc3)c3ccccc3)CC1)n2CCO`, the rescue of ATP level was 41.4%.

Turning to `Cc1ccc(S(=O)(=O)NCC(=O)N(CC(=O)NC2CCCCC2)Cc2ccco2)cc1`, the rescue of ATP level was 13.6%.

Take `CC(C)CC#Cc1cnc2c(c1)C(=O)N([C@@H](C)CO)C[C@H](C)[C@@H](CN(C)S(=O)(=O)c1cn(C)cn1)O2`: the rescue of ATP level is -12.3%.

In the case of `Cc1ccc(-c2nc(CS(=O)(=O)CC(=O)NCc3ccc4c(c3)OCO4)c(C)o2)cc1`, the rescue of ATP level was 28.8%.

`CCOC(=O)c1c(NC(=O)CSc2cn(CC)c3ccccc23)sc2c1CCC2`: the rescue of ATP level was 15.7%.

In the case of `CC(=O)CCS(=O)(=O)c1ccc(C)c(C)c1`, the rescue of ATP level is 101% (active).

With `C[C@@H]1CCCCO[C@H](CN(C)C(=O)Nc2cccc3ccccc23)[C@@H](C)CN([C@H](C)CO)C(=O)c2cc(NC(=O)Nc3ccc4c(c3)OCO4)ccc2O1`, the rescue of ATP level is -47.9%.

As to `CCOCCn1c(C(C)C)nc2ccccc21`, the rescue of ATP level was -2.16%.

On to `O=C(C[C@@H]1C[C@H]2c3cc(NC(=O)Nc4ccccc4F)ccc3O[C@H]2[C@@H](CO)O1)NCc1ccncc1`, for which the rescue of ATP level is 2.48%.

On to `O=C(Nc1cc(C(F)(F)F)ccc1Cl)c1cc2nc3c(c(C(F)(F)F)n2n1)CCCC3`, for which the rescue of ATP level was -15%.

Consider `CCCC#Cc1ccc2c(c1)O[C@@H](CN(C)CC1CC1)[C@@H](C)CN([C@H](C)CO)S2(=O)=O`, for which the rescue of ATP level is 33.5%.

Turning to `CCN(CC)Cc1cc(C(C)=O)ccc1O`, the rescue of ATP level was 16.6%.

Turning to `CS(=O)(=O)Nc1ccc2c(c1)[C@H]1C[C@H](CC(=O)NCc3ccc(Cl)cc3)O[C@@H](CO)[C@H]1O2`, the rescue of ATP level was -4.85%.

`Cc1nn(C)c(Oc2ccccc2)c1[N+](=O)[O-]`: the rescue of ATP level is 72.4% (active).

As for `CC(=O)Nc1ccc(C(=O)CSc2nc3ccc(C)cc3[nH]2)cc1`, the rescue of ATP level is 107% (active).

Turning to `Cc1ccc(C2=NN(C(=O)CSc3nc(N)cc(N)n3)C(c3ccco3)C2)cc1` (stereo not given), the rescue of ATP level is 159% (active).

Turning to `CCc1ccc(N2CC(C(=O)N3CCCCCC3)CC2=O)cc1` (stereo not given), the rescue of ATP level was -5.19%.

Consider `CO[C@H]1CN(C)C(=O)c2ccc(NS(C)(=O)=O)cc2OC[C@@H](C)N(Cc2ccccc2)C[C@@H]1C`, for which the rescue of ATP level is 7.75%.

For the compound `CCN(CC(=O)NC(=O)NCc1ccccc1)Cc1nc2ccccc2c(=O)[nH]1`, the rescue of ATP level was -7.59%.

Consider `Cc1ccc(-n2nc3ccc(NC(=O)/C=C/c4ccco4)cc3n2)cc1C`, for which the rescue of ATP level is 97.3% (active).

With `COc1ccc(-c2ccc3n(c2=O)C[C@@H]2[C@@H](CO)[C@H](C(=O)Nc4ccccc4)[C@H]3N2C)cc1`, the rescue of ATP level is -0.124%.

On to `COc1ccc(-c2cc(C(=O)Nc3ccccc3O)c3ccccc3n2)cc1`, for which the rescue of ATP level was 14.3%.

`CN(C)CCCNC(=O)C[C@H]1C=C[C@@H](NC(=O)Cc2cccnc2)[C@H](CO)O1`: the rescue of ATP level is -16.4%.

As for `Cc1ccc2nc(SCC(=O)NC3CCCC3)[nH]c2c1`, the rescue of ATP level is -36.1%.

In the case of `COc1ccccc1-c1nnc(SCC(=O)N2CC(C)CC(C)C2)o1` (stereo not given), the rescue of ATP level is 120% (active).

As to `Cc1cccc(C=CC(=O)c2ccc(Cl)cc2)c1`, the rescue of ATP level is 3.66%.

For the compound `CNC(=O)C[C@H]1CC[C@H]2[C@H](COc3ccc(NC(=O)Nc4ccc(F)cc4)cc3C(=O)N2C)O1`, the rescue of ATP level was 17.2%.

Consider `COc1ccc(S(=O)(=O)Nc2ccc3c(c2)CC(=O)N([C@H](C)CO)C[C@H](C)[C@H](CN(C)Cc2ccc(C(F)(F)F)cc2)O3)cc1`, for which the rescue of ATP level was 12%.

Regarding `CO[C@@H]1CN(C)C(=O)c2ccc(NS(=O)(=O)c3cccc(F)c3)cc2OC[C@H](C)N(C(=O)Cc2cccnc2)C[C@@H]1C`, the rescue of ATP level was 19.8%.

In the case of `Cc1ccc(NC(=O)C(=O)NCc2ccco2)c(C)c1`, the rescue of ATP level is 9.27%.

Take `CCCOc1ccc(Cn2c(O)cc(=O)[nH]c2=O)cc1`: the rescue of ATP level is 2.27%.

Consider `O=C(Nc1ccc(Cl)cc1)c1cc2nc(C3CC3)cc(C(F)(F)F)n2n1`, for which the rescue of ATP level is 98.2% (active).

For the compound `CCCN1[C@@H]2c3ccc(-c4ccccc4OC)c(=O)n3C[C@H]1[C@H](CO)[C@H]2C(=O)NCc1ccccn1`, the rescue of ATP level is -9.62%.

Consider `O=C(C[C@@H]1C=C[C@H](NC(=O)Nc2ccc3c(c2)OCO3)[C@H](CO)O1)NCc1ccccc1`, for which the rescue of ATP level was 2.11%.

Regarding `CC(C)CC#Cc1cnc2c(c1)C(=O)N([C@H](C)CO)C[C@H](C)[C@H](CN(C)CC1CCOCC1)O2`, the rescue of ATP level was 17.7%.

As for `O=C(CCC1CCCN(C(=O)c2ccc(F)c(F)c2)C1)N1CCN(c2ccccn2)CC1` (stereo not given), the rescue of ATP level is -0.349%.

In the case of `C[C@@H]1CN([C@H](C)CO)S(=O)(=O)c2ccc(C#CCC3CCCC3)cc2O[C@H]1CN(C)Cc1ccc(C(=O)O)cc1`, the rescue of ATP level was 3.68%.

On to `Cc1[nH]c(=O)c(C(=O)/C=C/c2ccccc2)c2c1CCCC2`, for which the rescue of ATP level is 165% (active).

Turning to `Cc1nc(-c2ccc(F)cc2)c(CC(=O)N2CCN(S(=O)(=O)c3ccc(F)cc3)CC2)s1`, the rescue of ATP level was -5.66%.

Take `Cc1noc(C)c1NC(=O)N[C@H]1CC[C@H](CC(=O)N2CCCCC2)O[C@@H]1CO`: the rescue of ATP level is 0.234%.

As for `CN1[C@@H]2c3ccc(C4=CCCCC4)c(=O)n3C[C@H]1[C@H](CO)[C@H]2C(=O)NCc1ccc(F)cc1`, the rescue of ATP level was 12.7%.

For `CO[C@@H]1CN(C)C(=O)c2cc(NC(=O)NC3CCCCC3)ccc2OC[C@H](C)N(CC2CCOCC2)C[C@H]1C`, the rescue of ATP level is -0.27%.

With `C[C@H]1CCCCO[C@H](CN(C)Cc2ccccc2)[C@@H](C)CN([C@@H](C)CO)C(=O)c2cc(NS(C)(=O)=O)ccc2O1`, the rescue of ATP level is 0.662%.

As to `CCOC(=O)c1c(-c2ccc(C)cc2C)csc1NC(=O)CSc1nnnn1C`, the rescue of ATP level was 8.4%.

Turning to `Cc1ccc(-c2csc(NC3OC(=O)c4ccccc43)n2)cc1` (stereo not given), the rescue of ATP level is -7.28%.

Regarding `C[C@H]1CN([C@@H](C)CO)C(=O)Cc2cc(NS(=O)(=O)c3ccc(F)cc3)ccc2O[C@H]1CN(C)Cc1ccc(C(F)(F)F)cc1`, the rescue of ATP level is 15.6%.

In the case of `COc1ccc(C2=NN(C(=O)CSc3nc(=O)n4ccc(C)cc4n3)C(c3ccc(C)cc3)C2)cc1` (stereo not given), the rescue of ATP level was 34.4%.

For `COc1ccc2ccccc2c1CNCc1ccccn1`, the rescue of ATP level was 88.1% (active).

Take `CC(C)(C)OC(=O)N[C@H](C(=O)OC(C)(C)C)c1ccc(Br)cc1`: the rescue of ATP level was -4.69%.

Take `C[C@@H]1CN([C@@H](C)CO)C(=O)Cc2cc(NC(=O)CCN3CCOCC3)ccc2O[C@H]1CN(C)S(=O)(=O)c1ccccc1`: the rescue of ATP level is -6.12%.

Turning to `COc1cc(OC)c(C(=O)N2CCCC2)cc1OC`, the rescue of ATP level is -3.44%.

In the case of `COc1ccc(NC(=O)Nc2cccc3c2O[C@H](CN(C)C(=O)Nc2cccc4ccccc24)[C@H](C)CN([C@H](C)CO)C3=O)cc1`, the rescue of ATP level was 60%.

As to `COC(=O)Nc1ccc(S(=O)(=O)Nc2cc(OC)nc(OC)n2)cc1`, the rescue of ATP level is -0.957%.

With `C[C@H](NC(=O)C[C@@H]1CC[C@@H]2[C@H](COC[C@@H](O)CN2Cc2cc(F)ccc2F)O1)c1ccccc1`, the rescue of ATP level was 6.87%.

In the case of `O=C(Cc1ccc(-n2c(=O)c3sccc3n(Cc3ccc(F)cc3)c2=O)cc1)NCc1ccco1`, the rescue of ATP level is -0.81%.

As for `CCCN(C)C[C@@H]1Oc2ncc(C#CC3CC3)cc2C(=O)N([C@H](C)CO)C[C@H]1C`, the rescue of ATP level is 8.64%.

As to `CCCNC(=O)N1C[C@H]2[C@@H](c3ccccc31)[C@H](CO)N2C(=O)NC(C)C`, the rescue of ATP level was -5.25%.

For the compound `CCOc1ccc(C(CC(=O)O)n2cnnn2)cc1OC` (stereo not given), the rescue of ATP level was 5.44%.

Take `O=c1c2c(nc3n1CCCCC3)sc1c(O)cccc12`: the rescue of ATP level was 6.49%.

Take `N#Cc1ccc(Oc2ccc(C(F)(F)F)cc2NC(=O)c2ccc(F)cc2)cc1`: the rescue of ATP level was -5.87%.

Take `CCc1ccc(CNC(=O)C2CCCN(c3nc4ccccc4o3)C2)cc1` (stereo not given): the rescue of ATP level is 28.3%.

For `CO[C@@H]1CN(C)C(=O)c2cc(NC(C)=O)ccc2OC[C@H](C)N(Cc2ccccc2F)C[C@@H]1C`, the rescue of ATP level is -2.5%.

`CN1c2ccccc2-c2nc3ccccc3n2C1c1ccco1` (stereo not given): the rescue of ATP level was 96.4% (active).

On to `CN1C(C(=O)NCc2ccco2)CC2Cn3c(nc4ccccc43)C21` (stereo not given), for which the rescue of ATP level was 2.87%.

Turning to `C[C@H]1CCCCO[C@H](CN(C)C(=O)Nc2ccccc2)[C@@H](C)CN([C@@H](C)CO)C(=O)c2cc(NC(=O)Nc3ccc4c(c3)OCO4)ccc2O1`, the rescue of ATP level is -0.0505%.

On to `Cc1ccc(-c2csc(NC(=O)c3cccs3)n2)cc1`, for which the rescue of ATP level was 112% (active).

For the compound `O=C(c1cccnc1)N1CC[C@@H]2[C@@H](CO)Nc3ccc(-c4ccccc4)cc3[C@@H]21`, the rescue of ATP level is 2.73%.

`O=C(C[C@@H]1C=C[C@H](NC(=O)Nc2ccc(C(F)(F)F)cc2)[C@H](CO)O1)NCc1cccc(F)c1`: the rescue of ATP level was 18.6%.

For the compound `O=C(C[C@@H]1C[C@H]2c3cc(NC(=O)Nc4ccccc4)ccc3O[C@H]2[C@@H](CO)O1)NCc1cccnc1`, the rescue of ATP level is 4.89%.

`COc1ccc(C(=O)NC(=S)Nc2ccccc2N2CCN(S(C)(=O)=O)CC2)cc1OC`: the rescue of ATP level was 103% (active).

For the compound `CC(=O)c1c(C)n(-c2ccc(N(C)C)cc2)c2ccc(OCC(N)=O)cc12`, the rescue of ATP level is 83.1% (active).

Take `CCOC(=O)C1CCN(C(=O)Cn2cc(C#N)c3ccccc32)CC1`: the rescue of ATP level is 99.6% (active).

Turning to `COc1ccc(NCCc2ccccn2)cc1`, the rescue of ATP level is -1.75%.

Turning to `COc1cc(/C=N\NC(=O)CNC(=O)c2cccc([N+](=O)[O-])c2)ccc1O`, the rescue of ATP level was 110% (active).
